± gives the standard deviation of the averaged measurements.
Key:
DLD1 [1] = experiment: cell viability (CellTiter-Glo) relative to plate median (fraction of plate median); higher = more viable cells; conditions: 5 µM; treatment time 24 h; reporter: 7TFP
Method in brief: (§1)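 Each entry is a luminescence signal normalised to the plate median, averaged over independent replicates. The replicate count was two, and the cells were colorectal cancer lines with stable lentiviral TCF/Wnt firefly luciferase reporters exposed to library compounds at a final 5 µM for 24 h. Firefly luciferase and CellTiterGlo were measured on parallel plates.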

HCT116 = experiment: as above; conditions: 5 µM; treatment time 24 h; reporter: TCF4/Wnt
Method in brief: as §1

SW480 [2] = experiment: as above; conditions: 5 µM; treatment time 24 h; reporter: 7TFP
Method in brief: as §1

DLD1 [3] = experiment: TCF/Wnt firefly luciferase reporter signal relative to plate median (fraction of plate median); higher = higher Wnt reporter signal; conditions: 5 µM; treatment time 24 h; reporter: 7TFP
Method in brief: as §1

SW480 [4] = experiment: as above; conditions: 5 µM; treatment time 24 h; reporter: 7TFP
Method in brief: as §1

SMILES	cell viability (DLD1 [1])	cell viability (HCT116)	cell viability (SW480 [2])	TCF/Wnt firefly luciferase reporter signal (DLD1 [3])	TCF/Wnt firefly luciferase reporter signal (SW480 [4])
CCOC(=O)[N-]c1c[n+](N2CCOCC2)no1	1.065 ± 0.0071	1.01 ± 0.089	1.02 ± 0.035	0.984 ± 0.037	1.11 ± 0.078
C[C@@H]1O[C@@H]1P(=O)(O)O	1.04	0.995 ± 0.15	1.06 ± 0.028	1.03 ± 0.028	0.997 ± 0.22
CC(C)=CCc1cccc2c(C[C@@H]3NC(=O)[C@H](C)NC3=O)c[nH]c12 [Terezine D]	1.03 ± 0.021	0.9635 ± 0.0021	0.981 ± 0.084	1.12 ± 0.31	0.92 ± 0.0099
CC(=O)[C@H]1CC[C@H]2[C@@H]3C[C@H](C)C4=CC(=O)CC[C@]4(C)[C@H]3[C@@H](O)C[C@]12C	0.979 ± 0.12	0.981 ± 0.042	0.958 ± 0.029	1.01 ± 0.069	1 ± 0.022
O=C1CN2Cc3c(ccc(Cl)c3Cl)N=C2N1	1.05 ± 0.081	1.04	1 ± 0.011	1.19 ± 0.092	0.98 ± 0.13
Nc1nc(=O)c2nc(CNc3ccc(C(=O)N[C@@H](CCC(=O)O)C(=O)O)cc3)cnc2[nH]1	1.07 ± 0.057	0.977 ± 0.075	1.03 ± 0.044	1.01 ± 0.098	1.05 ± 0.12
Cc1ccc2c(c1)CC[C@H]1CC(=O)CC[C@]21C	1.03 ± 0.035	1.05 ± 0.097	0.9365 ± 0.0021	0.941 ± 0.13	0.957 ± 0.0028
COc1c(CC(=O)c2cc3c(cc2O)OC(C)(C)C(O)C3)ccc2c1C=CC(C)(C)O2 (stereo not given)	1.02 ± 0.03	1.02 ± 0.035	0.911 ± 0.021	0.941 ± 0.039	0.929 ± 0.08
N=C(N)NCCCCNC(=N)N	0.922 ± 0.0085	0.978 ± 0.1	0.965 ± 0.017	0.994 ± 0.14	1.04 ± 0.067
CCCCCCCCCCCC[C@@H](C(=O)O)[C@H](C)C(=O)O	1.005 ± 0.0071	1.08 ± 0.25	1 ± 0.028	0.944 ± 0.11	1.03
CC(C)CCCC(C)C1CCC2C3CCC4CCCCC4(C)C3CCC12C (stereo not given)	1	0.997 ± 0.033	0.9585 ± 0.00071	0.94 ± 0.042	1.02 ± 0.014
CN(C)[C@@H]1C(O)=C(C(N)=O)C(=O)[C@@]2(O)C(O)=C3C(=O)c4c(O)cccc4[C@@](C)(O)[C@H]3C[C@@H]12	0.988 ± 0.074	1.04 ± 0.093	1 ± 0.024	0.911 ± 0.11	0.839 ± 0.031
COc1c(O)cc2c(-c3ccccc3)cc(=O)oc2c1OC	0.989 ± 0.016	1.03 ± 0.028	0.977 ± 0.061	1.03	0.977 ± 0.033
CN(C)C(=O)C(CCN1CCC(O)(c2ccc(Cl)cc2)CC1)(c1ccccc1)c1ccccc1	0.892 ± 0.14	0.912 ± 0.033	0.983 ± 0.019	0.982 ± 0.28	0.816 ± 0.16
CC[C@]1(O)C[C@@H]2CN(CCc3c([nH]c4ccccc34)[C@@](C(=O)OC)(c3cc4c(cc3OC)N(C)[C@H]3[C@@](O)(C(=O)OC)[C@H](OC(C)=O)[C@]5(CC)C=CCN6CC[C@]43[C@@H]65)C2)C1	0.879 ± 0.16	0.477 ± 0.019	1.1 ± 0.035	0.803 ± 0.15	0.867 ± 0.2
CN[C@H](CC(C)C)C(=O)N[C@H]1C(=O)N[C@@H](CC(N)=O)C(=O)N[C@H]2C(=O)N[C@H]3C(=O)N[C@H](C(=O)N[C@H](C(=O)O)c4cc(O)cc(O)c4-c4cc3ccc4O)[C@H](O)c3ccc(c(Cl)c3)Oc3cc2cc(c3O[C@@H]2O[C@H](CO)[C@@H](O)[C@H](O)[C@H]2O[C@H]2C[C@](C)(N)[C@H](O)[C@H](C)O2)Oc2ccc(cc2Cl)[C@H]1O	1.08 ± 0.11	1.01 ± 0.014	0.979 ± 0.012	1.09 ± 0.057	1.02 ± 0.035
NC[C@@H]1O[C@@H](O[C@H]2[C@H](O)[C@@H](O[C@H]3O[C@H](CO)[C@@H](O)[C@H](N)[C@H]3O)[C@H](N)C[C@@H]2N)[C@@H](O)[C@H](O)[C@H]1O	0.986 ± 0.091	1.04 ± 0.014	0.94 ± 0.0042	1.02 ± 0.035	0.988 ± 0.031
COc1ccc(-c2coc3cc(O)cc(O)c3c2=O)cc1	1.01 ± 0.065	0.888 ± 0.016	1.01 ± 0.044	0.985 ± 0.16	1.05 ± 0.064
CCc1nc(N)nc(N)c1-c1ccc(Cl)cc1	0.972 ± 0.082	0.999 ± 0.03	1.02 ± 0.021	1.1 ± 0.23	1.1 ± 0.042
O=c1cc[nH]c(=S)[nH]1 [Thiouracil]	1.08 ± 0.17	1.12 ± 0.11	1.04 ± 0.064	0.944 ± 0.093	0.8625 ± 0.00071
COc1cc([C@@H]2c3cc4c(cc3[C@@H](O[C@@H]3O[C@@H]5CO[C@@H](C)O[C@H]5[C@H](O)[C@H]3O)[C@H]3COC(=O)[C@H]23)OCO4)cc(OC)c1O	1.03 ± 0.028	0.895 ± 0.12	1.03 ± 0.042	0.815 ± 0.14	0.879 ± 0.12
CCCC(=O)O[C@]1(C(=O)CO)CC[C@H]2[C@@H]3CCC4=CC(=O)CC[C@]4(C)[C@H]3[C@@H](O)C[C@@]21C	0.965 ± 0.03	0.958 ± 0.16	1.02	0.895 ± 0.016	0.956 ± 0.0057
Cc1cc(=O)oc2cc(O)c(O)cc12	0.951 ± 0.035	0.886 ± 0.071	0.98 ± 0.057	0.711 ± 0.25	1.085 ± 0.0071
CO[C@H]1C=C[C@@]23c4cc5c(cc4CN(C[C@@H]2O)[C@H]3C1)OCO5	0.864 ± 0.075	0.847 ± 0.069	0.862 ± 0.035	0.857 ± 0.057	0.901 ± 0.18
CCCCC1C(=O)N(c2ccccc2)N(c2ccccc2)C1=O	1.02 ± 0.063	0.987 ± 0.12	1.035 ± 0.0071	1.14 ± 0.085	1.01 ± 0.024
CCCCCCCCCCCCCCCCOP(=O)([O-])OCC[N+](C)(C)C	1.04 ± 0.035	0.984 ± 0.0099	0.969 ± 0.035	1.07 ± 0.16	1.04 ± 0.05
CCn1cc(C(=O)O)c(=O)c2cc(F)c(N3CCNCC3)cc21	0.944 ± 0.061	0.98 ± 0.18	0.926 ± 0.0014	1.19 ± 0.042	1.07 ± 0.071
COc1cc(OC)c2c(=O)c(O)c(-c3ccc(OC)c(OC)c3)oc2c1	0.981 ± 0.055	1 ± 0.024	1.01 ± 0.021	0.899 ± 0.1	0.887 ± 0.17
